Consider eleven compounds from PubChem BioAssay (Tox21).

Several values for one entry are separate records, joined by “and”; a condition that tells them apart may be missing. Equal entries are not always repeated. More than one record can exist for a structure, and the calls need not agree. Activity calls are given as the source filed them. Unless noted, the call rests on the fitted dose curve; in most records, active means well fitted curve in the direction sought with a large enough effect in the repeat runs; inconclusive means weak or mixed curves; inactive means no such curve, though single readings can be large; an effect the other way counts as inactive or inconclusive.

A short description of experiment [1]: qHTS assay to identify small molecule antagonists of the glucocorticoid receptor (GR) signaling pathway - cell viability counter screen (AID 720693). Further: nearly all actives have a fitted effect of over 55% in size. Further: potency means the concentration at half of the fitted maximal effect.
The nature of experiment [2]: qHTS assay for identifying genotoxic compounds that show differential cytotoxicity against isogenic chicken DT40 cell lines with known DNA damage response pathways - wild type cell line (AID 743012). Further: nearly all actives have a fitted effect of over 60% in size. Further: potency means the concentration at half of the fitted maximal effect. The essentials: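 Viability of DNA repair-proficient chicken DT40 cells was assessed by CellTiter-Glo luminescence following 40 h compound exposure at 37 C/5% CO2.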
Experiment [3] in a line: qHTS assay for identifying genotoxic compounds that show differential cytotoxicity against isogenic chicken DT40 cell lines with known DNA damage response pathways - Rev3 mutant cell line (AID 743014). Further: nearly all actives have a fitted effect of over 55% in size. Further: potency means the concentration at half of the fitted maximal effect.
A short description of experiment [4]: qHTS assay for identifying genotoxic compounds that show differential cytotoxicity against isogenic chicken DT40 cell lines with known DNA damage response pathways - Rad54/Ku70 mutant cell line (AID 743015). Further: nearly all actives have a fitted effect of over 60% in size. Further: potency means the concentration at half of the fitted maximal effect.
Experiment [5] in a line: qHTS assay to identify small molecule antagonists of the androgen receptor (AR) signaling pathway - cell viability counter screen (AID 743033; further: nearly all actives have a fitted effect of over 45% in size; further: potency means the concentration at half of the fitted maximal effect).
The nature of experiment [6]: qHTS assay to identify small molecule antagonists of the androgen receptor (AR) signaling pathway using the MDA cell line - cell viability counter screen (AID 743041; further: nearly all actives have a fitted effect of over 45% in size; further: potency means the concentration at half of the fitted maximal effect). An outline of the steps: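 In this qHTS counter assay, fluorescence intensity after CellTiter-Fluor addition indicated viability of MDA-kb2 AR-luc cells given compounds and R1881 for 16 h at 37C.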
Experiment [7] in a line: qHTS assay to identify small molecule antagonists of the thyroid receptor (TR) signaling pathway (AID 743065). Further: nearly all actives have a fitted effect of over 55% in size. Further: potency means the concentration at half of the fitted maximal effect. The essentials:
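GH3.TRE-Luc rat pituitary cells carrying two TR response elements driving luciferase were plated for 4 h, given compound plus 1 nM T3 (final), and incubated 23.5 h at 37 C. ONE-Glo luminescence measured reporter inhibition; CellTiter-Fluor fluorescence tracked cytotoxicity.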

The test system of experiment [8] is thyroid hormone receptor (rat, GH3 cells). As to the kind of experiment: qHTS assay to identify small molecule agonists of the thyroid receptor (TR) signaling pathway (AID 743066; calls by dose curve).
Experiment [9] is described as follows: qHTS assay to identify small molecule antagonists of the estrogen receptor alpha (ER-alpha) signaling pathway - cell viability counter screen (AID 743074; calls by dose curve;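 further: HEK293 cells carrying ER-alpha-UAS-bla reporter stimulated with 17beta-estradiol; nearly all actives have a fitted effect of over 45% in size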; further: potency means the concentration at half of the fitted maximal effect).
The nature of experiment [10]: qHTS assay to identify small molecule antagonists of the estrogen receptor alpha (ER-alpha) signaling pathway using the BG1 cell line - cell viability counter screen (AID 743081).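 Further: compound given together with 17beta-estradiol as the ER stimulus; nearly all actives have a fitted effect of over 45% in size.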 Further: potency means the concentration at half of the fitted maximal effect.
The target of the next experiment is Aromatase (Homo sapiens) (UniProt P11511). Briefly: qHTS assay to identify aromatase inhibitors (AID 743083). Further: nearly all actives have a fitted effect of over 55% in size. Further: potency means the concentration at half of the fitted maximal effect.
Aromatase (Homo sapiens), sequence (P11511 whole entry, looked up): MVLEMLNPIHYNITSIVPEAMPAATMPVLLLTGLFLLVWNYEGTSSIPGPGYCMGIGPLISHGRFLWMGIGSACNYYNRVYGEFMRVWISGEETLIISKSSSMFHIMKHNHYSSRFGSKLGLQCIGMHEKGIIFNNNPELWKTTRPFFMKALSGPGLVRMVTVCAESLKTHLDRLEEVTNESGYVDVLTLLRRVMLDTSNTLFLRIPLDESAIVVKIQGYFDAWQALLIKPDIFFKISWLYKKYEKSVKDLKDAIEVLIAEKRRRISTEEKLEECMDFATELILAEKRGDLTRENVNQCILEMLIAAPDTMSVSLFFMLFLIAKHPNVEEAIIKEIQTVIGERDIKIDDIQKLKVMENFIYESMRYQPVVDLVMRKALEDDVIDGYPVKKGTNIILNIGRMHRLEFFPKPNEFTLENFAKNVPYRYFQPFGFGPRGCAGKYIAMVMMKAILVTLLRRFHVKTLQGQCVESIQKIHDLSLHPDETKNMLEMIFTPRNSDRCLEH
Experiment [11] addresses Androgen receptor (Homo sapiens) (UniProt P10275). As to the kind of experiment: qHTS assay to identify small molecule antagonists of the androgen receptor (AR) signaling pathway (AID 743035; active means well fitted inhibition curve with a large enough effect in the signal ratio in the repeat runs, not every such curve was filed as active; inconclusive means weak or mixed curves, or effect the other way; inactive means no such curve, though single readings can be large or run the other way; the % refers to the signal ratio). The essentials: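 Reporter HEK293 cells were exposed to compounds and R1881 overnight (16 h, 37C); beta-lactamase activity was then quantified by FRET fluorescence.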
Experiment [12] has the same target. Briefly: qHTS assay to identify small molecule agonists of the androgen receptor (AR) signaling pathway (AID 743036; active means well fitted activation curve with a large enough effect in the signal ratio in the repeat runs, with a control signal flat, not every such curve was filed as active; inconclusive means weak or mixed curves, or effect the other way; inactive means no such curve, though single readings can be large or run the other way; the % refers to the signal ratio). The essentials: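 Activation was read as beta-lactamase FRET signal from LiveBLAzer B/G substrate, added for 2 h at room temperature. Before that, GeneBLAzer AR-UAS-bla GripTite (HEK293) cells had 16 h compound exposure at 37C.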
Experiment [13] shares this target. As to the kind of experiment: qHTS assay to identify small molecule agonists of the androgen receptor (AR) signaling pathway using the MDA cell line (AID 743040; further: nearly all actives have a fitted effect of over 20% in size). To be noted: MDA-kb2 AR-luc cells, MMTV luciferase, 16 h, stronger effect = higher value. The essentials:
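Cell-based luciferase reporter: MDA-kb2, MMTV promoter (AR + GR response elements). 16 h compound exposure at 37C; ONE-Glo, 30 min RT, luminescence.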

The target is the same in experiment [14]. As to the kind of experiment: qHTS assay to identify small molecule antagonists of the androgen receptor (AR) signaling pathway using the MDA cell line (AID 743042; further: nearly all actives have a fitted effect of over 55% in size). An outline of the steps: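 MDA-kb2 cells (human breast carcinoma, stably carrying an MMTV-luciferase reporter responsive to AR and GR) were plated at 3,000 cells/well and preincubated 5 hr at 37C, then given compound plus R1881 agonist for 16 h. ONE-Glo luminescence was read.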

Experiment [15] addresses Estrogen receptor (Homo sapiens) (UniProt P03372). As to the kind of experiment: qHTS assay to identify small molecule antagonists of the estrogen receptor alpha (ER-alpha) signaling pathway (AID 743069; active means well fitted curve in the direction sought with a large enough effect in the signal ratio in the repeat runs, not every such curve was filed as active; inconclusive means weak or mixed curves, or effect the other way; inactive means no such curve, though single readings can be large or run the other way; the % refers to the signal ratio; further: potency means the concentration at half of the fitted maximal effect). An outline of the steps:
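A 17beta-estradiol challenge was applied right after compound transfer to ER-alpha-UAS-bla HEK293 cells previously kept in charcoal-stripped serum. Plates stood 18 hr at 37C and 5% CO2; fluorescence was read following 2 hr FRET substrate loading at room temperature.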

The target is the same in experiment [16]. As to the kind of experiment: qHTS assay to identify small molecule agonists of the estrogen receptor alpha (ER-alpha) signaling pathway (AID 743075; calls by dose curve;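 further: HEK293 GripTite cells with ER-alpha and UAS-driven beta-lactamase reporter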; further: potency means the concentration at half of the fitted maximal effect).
For experiment [17] the target is unchanged. As to the kind of experiment: qHTS assay to identify small molecule agonists of the estrogen receptor alpha (ER-alpha) signaling pathway using the BG1 cell line (AID 743079). Further: nearly all actives have a fitted effect of over 20% in size. Further: potency means the concentration at half of the fitted maximal effect. The settings on record: BG1Luc4E2 cells, ERE-luciferase agonist, 22 h; activation: at 70.3 µM (top of the series) unless noted.
The nature of experiment [18]: qHTS assay to identify small molecule antagonists of the estrogen receptor alpha (ER-alpha) signaling pathway using the BG1 cell line (AID 743080; calls by dose curve;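 further: BG1 cells stimulated with 17beta-estradiol alongside compound; nearly all actives have a fitted effect of over 25% in size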). An outline of the steps:
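BG1-Luc-4E2 cells (endogenous full-length ER-alpha, stable 4×ERE-luciferase) were starved 5 days in phenol-red-free medium with 10% charcoal-stripped FBS, plated 24 h, then given compound plus 17beta-estradiol for 21.5 h at 37 C; ONE-Glo luminescence read after 30 min.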

A short description of experiment [19]: qHTS assay to identify small molecule antagonists of the thyroid receptor (TR) signaling pathway - cell viability counter screen (AID 743064). Further: nearly all actives have a fitted effect of over 50% in size. Further: potency means the concentration at half of the fitted maximal effect. An outline of the steps:
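In-well cytotoxicity read by CellTiter-Fluor (30 min, 37 C) following 23.5 h exposure of GH3 cells bearing a TRE-luciferase sensor. Compounds were added alongside 1 nM (final) T3 to drive TR transactivation.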
On the % scale 0 is the no-effect control and ±100 the full control effect.

Estrogen receptor (Homo sapiens), sequence (P03372 whole entry, looked up): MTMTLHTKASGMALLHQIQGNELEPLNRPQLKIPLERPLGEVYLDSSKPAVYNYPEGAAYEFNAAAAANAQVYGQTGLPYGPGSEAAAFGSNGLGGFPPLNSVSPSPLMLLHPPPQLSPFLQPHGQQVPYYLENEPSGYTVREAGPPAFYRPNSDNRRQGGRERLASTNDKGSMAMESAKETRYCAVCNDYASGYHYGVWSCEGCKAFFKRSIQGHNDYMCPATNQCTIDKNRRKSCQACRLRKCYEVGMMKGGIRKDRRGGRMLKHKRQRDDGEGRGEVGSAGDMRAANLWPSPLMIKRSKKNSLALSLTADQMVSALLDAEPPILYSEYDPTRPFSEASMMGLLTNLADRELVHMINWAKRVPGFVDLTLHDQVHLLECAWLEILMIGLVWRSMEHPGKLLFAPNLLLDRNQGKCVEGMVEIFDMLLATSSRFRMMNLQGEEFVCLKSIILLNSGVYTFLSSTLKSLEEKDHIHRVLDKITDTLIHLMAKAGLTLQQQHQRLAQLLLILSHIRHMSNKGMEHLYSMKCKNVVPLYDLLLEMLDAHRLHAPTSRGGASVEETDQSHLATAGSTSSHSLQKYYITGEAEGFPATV
Androgen receptor (Homo sapiens), sequence (P10275 whole entry, looked up): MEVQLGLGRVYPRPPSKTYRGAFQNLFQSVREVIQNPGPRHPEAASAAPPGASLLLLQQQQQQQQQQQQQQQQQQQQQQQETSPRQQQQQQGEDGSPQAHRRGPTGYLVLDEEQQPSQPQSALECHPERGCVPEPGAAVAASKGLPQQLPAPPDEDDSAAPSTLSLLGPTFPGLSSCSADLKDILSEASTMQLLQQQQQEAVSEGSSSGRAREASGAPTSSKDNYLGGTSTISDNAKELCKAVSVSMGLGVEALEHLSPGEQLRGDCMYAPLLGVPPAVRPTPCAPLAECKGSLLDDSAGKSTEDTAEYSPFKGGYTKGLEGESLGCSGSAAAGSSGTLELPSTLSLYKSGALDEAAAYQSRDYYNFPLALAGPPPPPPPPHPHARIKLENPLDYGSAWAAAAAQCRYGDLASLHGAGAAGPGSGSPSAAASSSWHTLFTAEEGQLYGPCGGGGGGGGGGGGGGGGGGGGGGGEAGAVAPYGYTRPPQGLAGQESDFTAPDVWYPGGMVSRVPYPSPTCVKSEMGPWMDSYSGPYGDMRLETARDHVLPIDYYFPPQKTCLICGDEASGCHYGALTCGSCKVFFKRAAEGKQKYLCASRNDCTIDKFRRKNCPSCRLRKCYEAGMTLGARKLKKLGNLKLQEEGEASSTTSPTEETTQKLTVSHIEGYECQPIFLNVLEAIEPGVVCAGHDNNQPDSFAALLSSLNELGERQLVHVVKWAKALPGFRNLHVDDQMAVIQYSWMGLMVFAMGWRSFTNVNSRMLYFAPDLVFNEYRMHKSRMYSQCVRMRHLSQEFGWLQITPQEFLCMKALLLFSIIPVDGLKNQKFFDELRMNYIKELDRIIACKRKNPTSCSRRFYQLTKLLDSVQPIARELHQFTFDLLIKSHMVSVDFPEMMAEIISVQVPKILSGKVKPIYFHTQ

For the compound `CCCCSP(=O)(SCCCC)SCCCC`, the Potency result in [1], in experiment [3], in experiment [4], in experiment [5], in experiment [6] and in experiment [7] was “inactive” each time. The Potency result (in [8]; in experiment [9]; in experiment [10]; with Aromatase (Homo sapiens)) was “inactive” throughout. Moreover, the Potency in experiment [2] is 61.1 µM (active).
For the compound `CC(C)(c1ccc(OCC2CO2)cc1)c1ccc(OCC2CO2)cc1` (configuration not stated), the Potency result in [1], in [5], in experiment [11], in [12], in experiment [6] and in experiment [14] was “inactive” each time. The Potency entry in experiment [8], in experiment [15], in experiment [9], in experiment [16], in [17] and in [18] was “inactive” each time. The Potency result (in [10]; with Aromatase (Homo sapiens)) was “inactive” throughout. Also, the Potency in [2] is 24.3 µM (active); in experiment [4], 55.2 µM (active) and 27.3 µM (active); in experiment [7], 55.2 µM (active) and 54.5 µM (active). The activity change in [13] (at 70.3 µM (top of the series)) is -0.897% (inactive); in [13] (at 95 µM (top of the series)) it was -0.522% (inactive).
Turning to `N#CC(c1ccccc1)c1ccccc1`, the Potency entry in experiment [1], in experiment [2], in experiment [3], in experiment [4], in [5] and in experiment [6] was “inactive” each time. The Potency entry (in experiment [19]; in [7]; in experiment [8]; in [9]; in [10]; with Aromatase (Homo sapiens)) was “inactive” throughout.
As to `OC(c1ccc(Cl)cc1)(c1cncnc1)c1ccccc1Cl` (configuration not stated), the Potency result in experiment [1], in [6], in experiment [19], in experiment [8], in [9] and in experiment [18] was “inactive” throughout. Further, the Potency result in experiment [10] is “inactive”. In addition, the Potency in experiment [2] is 10.9 µM (active); in experiment [3], 35 µM (active) and 6.86 µM (active); in experiment [4], 49.4 µM (active) and 6.11 µM (active); in [7] it was 61.1 µM (active); in experiment [15], 54.9 µM [inconclusive] (active); in experiment [16], 17.7 µM [activator] (active) and 61.6 µM [inconclusive] (active). The Potency in experiment [17] is 9.69 µM (active).
On to `CC(C)CON=O`, for which the Potency result in experiment [1], in experiment [2], in [3], in [4], in experiment [5] and in experiment [6] was “inactive” throughout. For the same compound, the Potency entry in experiment [19], in experiment [15], in [9], in experiment [16], in experiment [17] and in experiment [18] was “inactive” each time. The Potency entry (in [10]; in the experiment with Aromatase (Homo sapiens)) was “inactive” in each case.
As for `Clc1cccc(C(Cl)(Cl)Cl)n1`, the Potency entry in experiment [1], in experiment [2], in experiment [4], in experiment [5], in [11] and in [12] was “inactive” in each case. In addition, the Potency entry in [6], in [14], in experiment [19], in experiment [7], in [8] and in experiment [15] was “inactive” in each case. The Potency entry (in experiment [9]; in [16]; in [17]; in [18]; in experiment [10]; in the experiment with Aromatase (Homo sapiens)) was “inactive” each time. In experiment [13] (at 70.3 µM (top of the series)), the activity change was 0.42% (inactive) and 1.19% (inactive).
As to `[CH3][Sn]([Cl])([Cl])[Cl]`, the Potency entry in experiment [1], in [2], in [3], in experiment [4], in experiment [5] and in experiment [6] was “inactive” each time. Also, the Potency result (in experiment [19]; in [9]; in experiment [10]; with Aromatase (Homo sapiens)) was “inactive” throughout.
Consider `Cc1ccc(N=CN(C)C=Nc2ccc(C)cc2C)c(C)c1`, for which the Potency entry in experiment [1], in [5], in [6], in experiment [8], in experiment [15] and in [9] was “inactive” throughout. For the same compound, the Potency entry (in experiment [16]; in [17]; in experiment [18]; in experiment [10]; with Aromatase (Homo sapiens)) was “inactive” throughout. Also, the Potency entry in experiment [2] was “inactive and 30.6 µM (active)”; in experiment [3] it was “inactive and 38.5 µM (active)”; in experiment [4], “inactive and 30.6 µM (active)”; in experiment [19], “inactive and 48.5 µM (active)”.
Consider `CN(C)c1ccccc1`, for which the Potency result in [1], in experiment [2], in experiment [3], in [4], in experiment [5] and in [6] was “inactive” throughout. Besides, the Potency entry in experiment [19], in experiment [7], in experiment [8] and in experiment [10] was “inactive” in each case.
For the compound `N#Cc1c(Cl)c(Cl)c(Cl)c(C#N)c1Cl`, the Potency in experiment [1] is 21.5 µM (active) and 21.9 µM (active); in experiment [2] it was 268 nM (active) and 122 nM (active); in experiment [3] it was 213 nM (active) and 172 nM (active); in [4], 268 nM (active) and 154 nM (active); in experiment [5] it was 2.41 µM (active) and 1.55 µM (active); in experiment [6], 4.76 µM (active) and 6.11 µM (active). Besides, the Potency in experiment [19] is 847 nM (active) and 193 nM (active); in [7], 476 nM (active) and 172 nM (active); in experiment [15] it was 3.4 µM [inconclusive] (active); in experiment [9], 42.8 µM (active) and 54.9 µM (active); in experiment [16], 87.1 µM [inconclusive] (active); in experiment [10], 53.4 µM (active) and 61.1 µM (active). The Potency in the experiment with Aromatase (Homo sapiens) was 1.51 µM (active) and 969 nM (active).
`CN(C)P(=O)(N(C)C)N(C)C`: the Potency entry in experiment [1], in experiment [2], in experiment [4], in experiment [5], in [6] and in [19] was “inactive” throughout. For the same compound, the Potency result in experiment [7], in [8], in experiment [15], in [9], in experiment [16] and in [17] was “inactive” in each case. The Potency result (in experiment [18]; in experiment [10]; in the experiment with Aromatase (Homo sapiens)) was “inactive” each time.
